From PubChem BioAssay come the findings set out here.

A short description of assay [1]: HepG2 liver cancer cell viability effects, profiling panel, resazurin fluorescence, 24 h, PK04 Diversity Set (AID 1172). The following applies: higher = more signal.
The nature of assay [2]: basal S. cerevisiae growth modulation, no modifier, primary screen, OD600, strain BY4716, 24 h, basal condition (AID 1173). Particulars: OD600, 24 h, higher = more signal, called active from +8 up or from −8 down.
Assay [3] is described as follows: MM1S myeloma cell viability, profiling panel, resazurin fluorescence, basal, 24 h, PK04 Diversity Set (AID 1174).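 Note: MM1S multiple myeloma cell line.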 The following applies: higher = more signal, called active from +8 up or from −8 down. (In general: Resazurin is reduced to fluorescent resorufin, in cell work by metabolically active cells.)
The target in assay [4] is Dihydroorotate dehydrogenase (quinone), mitochondrial (Plasmodium falciparum (isolate 3D7)) (UniProt Q08210). Description: PfDHODH enzyme inhibitors, primary screen, biochemical, C-terminal His tag, absorbance 600 nm (AID 1175).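 Note: recombinant parasite enzyme with a five histidine tag at its C terminus.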 The following applies: DCIP absorbance 600 nm, higher = more signal, called active from +8 up or from −8 down.
The nature of assay [5]: P. aeruginosa biofilm formation inhibitors, primary screen, strain PAO1, LB-PBS medium, absorbance 600 nm (AID 1176). Particulars: P. aeruginosa PAO1 growth/biofilm, A600, 12 h; higher = more signal.
A short description of assay [6]: S. cerevisiae RM11-1a growth modifiers, primary screen, strain RM11-1a, OD600, basal, 24 h (AID 1177).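 Note: cultures grown under basal conditions with no added stressor.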 Particulars: OD600, 24 h, higher = more signal, called active from +8 up or from −8 down.
A short description of assay [7]: E. coli acrAB mutant growth effects, primary screen, E. coli filamentation inducers, strain DRC39, OD650, 24 h (AID 1178).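 Note: growth measured as culture turbidity by optical density at 650 nm.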 The following applies: higher = more signal, called active from +8 up or from −8 down.
The nature of assay [8]: E. coli acrAB mutant growth effects, primary screen, E. coli filamentation inducers, strain DRC39, OD650, 48 h (AID 1179).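 Note: screen aims at cell division blockers that make cells filament.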 The following applies: E. coli DRC39 delta-acrAB growth, higher = more signal, called active from +8 up or from −8 down.
Assay [9] is described as follows: RPMI8226 myeloma cell viability, profiling panel, resazurin fluorescence, basal, 24 h, PK04 Diversity Set (AID 1180).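 Note: RPMI8826 multiple myeloma cell line at 5000 cells per well.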 The following applies: higher = more signal.
The target of assay [10] is E3 ubiquitin-protein ligase XIAP (Homo sapiens) (UniProt P98170). In words: XIAP binders, primary screen, biophysical, small-molecule microarray, fluorescence 635 nm (AID 1181).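 Note: score merges 667 nm emission and signal to noise over triplicate slides.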 Particulars: small-molecule microarray binding, higher = more signal.
In assay [11] the test system is XIP peptide (Xip251-270) binding. Description: small-molecule binders of XIP peptide, primary screen, biochemical, small-molecule microarray, fluorescence 635/667 nm, 0.1 µg/mL protein (AID 1182). The following applies: fluorescent protein binding, 635 nm, higher = more signal, called active from +8 up or from −8 down.
A further assay has as its system XIP peptide (Xip251-270). Description: small-molecule binders of XIP peptide, primary screen, biochemical, small-molecule microarray, fluorescence 635/667 nm, 0.5 µg/mL protein (AID 1183). Particulars: small-molecule microarray binding, fluorescence 635 nm; higher = more signal.
The nature of assay [12]: Plasmodium falciparum growth inhibition, primary screen, strain 3D7, DAPI fluorescence, 100 nL (AID 1184).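 Note: parasites grown inside human red blood cells in medium with human serum.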 The following applies: P. falciparum 3D7 growth, 3 d, higher = more signal.
Assay [13] deals with Homeobox protein Hox-A13 (Mus musculus) (UniProt Q62424). In words: inhibitors of HoxA13-DNA binding, primary screen, biochemical, fluorescence polarization, labeled oligonucleotide (AID 1185). Particulars: 15 min, higher = more signal, called active from +8 up or from −8 down.
A short description of assay [14]: inhibitors of hydroxyurea-induced Chk1 phosphorylation, primary screen, imaging, HeLa, phospho-Chk1 antibody, percent positive cells (AID 1186). Particulars: hydroxyurea-induced phospho-Chk1 immunofluorescence imaging, higher = more signal.
A short description of assay [15]: inhibitors of hydroxyurea-induced Chk1 phosphorylation, primary screen, imaging, HeLa, phospho-Chk1 nuclear intensity (AID 1187). Particulars: hydroxyurea-induced phospho-Chk1 immunofluorescence imaging, higher = more signal.

Activity calls are given as the source filed them. Unless noted, the rule behind the calls is not given here.

Sequence of Homeobox protein Hox-A13 (Mus musculus) (Q62424 whole entry, looked up): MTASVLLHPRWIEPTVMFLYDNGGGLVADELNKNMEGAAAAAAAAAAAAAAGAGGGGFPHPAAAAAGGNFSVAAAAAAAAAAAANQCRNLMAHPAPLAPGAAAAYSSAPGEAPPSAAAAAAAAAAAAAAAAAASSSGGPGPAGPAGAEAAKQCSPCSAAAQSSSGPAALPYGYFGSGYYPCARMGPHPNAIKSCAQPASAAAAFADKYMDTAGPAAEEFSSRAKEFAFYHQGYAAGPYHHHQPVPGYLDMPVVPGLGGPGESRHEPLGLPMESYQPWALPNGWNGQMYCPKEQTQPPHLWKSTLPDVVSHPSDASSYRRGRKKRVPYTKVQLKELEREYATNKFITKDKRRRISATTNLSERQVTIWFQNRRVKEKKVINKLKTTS
Sequence of Dihydroorotate dehydrogenase (quinone), mitochondrial (Plasmodium falciparum (isolate 3D7)) (Q08210 whole entry, looked up): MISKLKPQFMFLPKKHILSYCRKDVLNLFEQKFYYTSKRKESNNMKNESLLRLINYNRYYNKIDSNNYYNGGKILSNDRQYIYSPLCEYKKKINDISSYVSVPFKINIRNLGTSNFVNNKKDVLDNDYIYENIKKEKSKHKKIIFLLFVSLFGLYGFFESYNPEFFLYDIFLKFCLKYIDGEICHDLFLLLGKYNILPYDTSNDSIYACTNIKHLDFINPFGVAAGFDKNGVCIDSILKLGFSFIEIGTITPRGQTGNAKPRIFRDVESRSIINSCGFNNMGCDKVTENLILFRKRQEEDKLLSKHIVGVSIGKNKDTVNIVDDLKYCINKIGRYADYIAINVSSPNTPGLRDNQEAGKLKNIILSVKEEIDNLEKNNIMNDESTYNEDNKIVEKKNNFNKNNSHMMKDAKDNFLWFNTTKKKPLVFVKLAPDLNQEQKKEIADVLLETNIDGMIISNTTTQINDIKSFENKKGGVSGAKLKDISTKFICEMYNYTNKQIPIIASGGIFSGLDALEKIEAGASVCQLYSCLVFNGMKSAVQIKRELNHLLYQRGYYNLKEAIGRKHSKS
Sequence of E3 ubiquitin-protein ligase XIAP (Homo sapiens) (P98170 whole entry, looked up): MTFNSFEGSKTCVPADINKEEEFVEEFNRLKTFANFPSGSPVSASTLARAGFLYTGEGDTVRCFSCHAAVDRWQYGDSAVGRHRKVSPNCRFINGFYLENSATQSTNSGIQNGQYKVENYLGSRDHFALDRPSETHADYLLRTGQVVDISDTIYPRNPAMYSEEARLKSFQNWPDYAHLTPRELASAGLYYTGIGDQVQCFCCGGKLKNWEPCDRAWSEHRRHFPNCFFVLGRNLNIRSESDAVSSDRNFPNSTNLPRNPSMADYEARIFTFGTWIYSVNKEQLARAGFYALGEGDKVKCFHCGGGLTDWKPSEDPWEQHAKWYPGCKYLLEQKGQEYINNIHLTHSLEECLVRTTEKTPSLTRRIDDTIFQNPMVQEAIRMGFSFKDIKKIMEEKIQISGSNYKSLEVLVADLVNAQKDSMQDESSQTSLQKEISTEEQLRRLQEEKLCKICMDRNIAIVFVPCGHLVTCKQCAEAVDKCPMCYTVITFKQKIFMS

In the case of `[N-]=[N+]=Nc1ccccc1[C@H]1OC(c2ccc(OCCCO)cc2)=N[C@@]1(Cc1ccccc1)C(=O)NCCN1CCOCC1`, the z-score in assay [1] was -0.564; in [2], -2.44 (inactive); in assay [3], -1.5 (inactive); in assay [5], 0.314 (inactive); in assay [6], 0.964 (inactive); in [7], 2.03 (inactive). Moreover, the z-score was 0.627 (inactive) in [8]; -1.74 in [9]; -2.18 in assay [12]; -2.71 (inactive) in [13]; -0.116 (inactive) in assay [14]; 0.205 (inactive) in assay [15]. For the same compound, the composite z-score was 0.73 (inactive) in assay [4], 0.643 in assay [10], 0.0125 (inactive) in assay [11] and 0.83 with XIP peptide (Xip251-270).

Regarding `CCCC[C@@H](O)C1=C(COC)C[C@H]2C(=O)N(Cc3ccccc3)C(=O)[C@H]2[C@H]1CO`, the z-score in assay [1] is 0.111; in [2], -1.22 (inactive); in assay [3], -1.61 (inactive); in [5], -0.496 (inactive); in assay [6], 0.643 (inactive); in assay [7], 0.418 (inactive). Further, the z-score in assay [8] was 0.722 (inactive); in assay [9], 0.126; in assay [12], 0.553; in assay [13], -4.13 (inactive); in assay [14], -0.187 (inactive); in assay [15], 0.274 (inactive). Also, the composite z-score was -0.401 (inactive) in assay [4], -0.0525 in assay [10], 1.47 (inactive) in assay [11] and 0.782 in the assay with XIP peptide (Xip251-270).

Turning to `[N-]=[N+]=Nc1ccccc1C[C@@]1(C(N)=O)N=C(c2ccc(OCCCO)cc2)O[C@@H]1c1ccccc1N=[N+]=[N-]`, the z-score in [1] is 0.212; in [2], -3.3 (inactive); in assay [3] it was -0.902 (inactive); in assay [5] it was 0.0405 (inactive); in assay [6] it was -0.739 (inactive); in assay [7], 0.891 (inactive). In addition, the z-score in [8] was -0.174 (inactive); in assay [9], -0.76; in assay [12] it was -2.67; in assay [13] it was -5.05 (inactive); in assay [14] it was -0.0618 (inactive); in assay [15], 0.233 (inactive). The composite z-score is -0.652 (inactive) in [4], -0.112 in assay [10], 1.28 (inactive) in [11] and 0.763 in the assay on XIP peptide (Xip251-270).

In the case of `O=C(Cc1ccccc1)[C@H]1C2C=CCCC(c3ccccc3)=C2CN1Cc1ccccc1` (some centres undefined), the z-score in assay [1] was 1.37; in assay [2], -2.98 (inactive); in assay [3], 0.806 (inactive); in [5] it was 1.44 (inactive); in [6] it was -0.546 (inactive); in assay [7], 1.64 (inactive). The z-score in [8] was 1.29 (inactive); in assay [9], 1.08; in assay [12], 0.979; in [13] it was -2.16 (inactive); in assay [14], -0.171 (inactive); in [15], 0.213 (inactive). Moreover, the composite z-score in assay [4] was -0.658 (inactive); in [10], -0.441; in [11] it was 1.11 (inactive); with XIP peptide (Xip251-270) it was -0.0929.

Regarding `COc1cc2c(cc1O)C(C1CC1)N(C)CC2` (centres undefined), the z-score was 0.0514 in [1]; -0.391 (inactive) in [2]; 0.509 (inactive) in assay [3]; -0.572 (inactive) in assay [5]; -0.0321 (inactive) in [6]; 0.115 (inactive) in [7]. Besides, the z-score was 0.0029 (inactive) in assay [8]; -0.0158 in [9]; -0.871 in [12]; -4.09 (inactive) in assay [13]; 0.2 (inactive) in assay [14]; 0.406 (inactive) in assay [15]. In addition, the composite z-score is -0.501 (inactive) in assay [4], 0.175 in [10], -0.198 (inactive) in assay [11] and 0.598 with XIP peptide (Xip251-270).

As to `COc1ccc([Si](C)(C)[C@@H]2[C@@H](CC(=O)N(CCO)Cc3ccccc3)O[C@]3(C(=O)N(Cc4cccc(N5CCCCC5=O)c4)c4ccccc43)[C@H]2C)cc1`, the z-score in assay [1] is -0.369; in assay [2], 0.594 (inactive); in assay [3], -1.72 (inactive); in [5], 1.63 (inactive); in assay [6], 2.63 (inactive); in [7], 0.899 (inactive). For the same compound, the z-score was 0.246 (inactive) in assay [8]; -1.74 in [9]; -2.44 in assay [12]; -1.13 (inactive) in assay [13]; 0.405 (inactive) in assay [14]; 0.797 (inactive) in [15]. The composite z-score is -1 (inactive) in assay [4], -0.138 in [10], 0.0247 (inactive) in [11] and 0.709 with XIP peptide (Xip251-270).

With `CC1CC/C=C\[C@H]2OC34C=CCN(C(C)(C)C)C(=O)[C@H]3N(CCCCCO)C(=O)[C@@H]4C2C(=O)O1` (some centres undefined), the z-score in assay [1] is -0.643; in assay [2], 0.349 (inactive); in [3], 0.285 (inactive); in assay [5], 0.121 (inactive); in assay [6], -0.202 (inactive); in assay [7] it was 0.338 (inactive). For the same compound, the z-score was 0.338 (inactive) in assay [8]; 0.0992 in assay [9]; -0.375 in assay [12]; -4.58 (inactive) in assay [13]; 0.139 (inactive) in assay [14]; 0.408 (inactive) in assay [15]. The composite z-score in assay [4] was 0.797 (inactive); in assay [10] it was -0.102; in [11], 0.28 (inactive); in the assay on XIP peptide (Xip251-270), -0.48.

Take `CCCN1C(=O)[C@@]2(Cc3ccccc31)N=C(c1ccc(OCCCO)cc1)O[C@H]2c1ccccc1`: the z-score is 0.293 in assay [1]; -3.07 (inactive) in [2]; -2 (inactive) in assay [3]; -0.124 (inactive) in [5]; 0.806 (inactive) in [6]; -0.305 (inactive) in assay [7]. Further, the z-score in [8] was -1.03 (inactive); in [9], -1.7; in assay [12] it was -1.65; in assay [13], -6.04 (inactive); in assay [14] it was -0.0494 (inactive); in assay [15] it was 0.365 (inactive). The composite z-score was -0.172 (inactive) in assay [4], -0.212 in [10], 0.468 (inactive) in [11] and 0.828 with XIP peptide (Xip251-270).

For the compound `CCCCC(CC)C(O)C1C=CC2C(=O)N(c3ccccc3)C(=O)C2N1Nc1ccccc1F` (centres undefined), the z-score was 0.518 in [1]; 0.814 (inactive) in assay [2]; 0.888 (inactive) in [3]; 0.657 (inactive) in [5]; 0.732 (inactive) in assay [6]; 0.207 (inactive) in assay [7]. For the same compound, the z-score in assay [8] is 0.644 (inactive); in [9] it was 0.767; in assay [12] it was -0.579; in [13], -2.25 (inactive); in assay [14], 0.322 (inactive); in [15] it was 0.195 (inactive). For the same compound, the composite z-score in [4] is 0.301 (inactive); in assay [10], 0.0727; in assay [11], 0.634 (inactive); in the assay on XIP peptide (Xip251-270) it was 0.0509.
